The results in this text go back to ChEMBL document CHEMBL3988442, “University of Dundee, Small-Polar-MMV Screening Library” (2021).

Structures are written as SMILES. Hit rate of the full screen: of about 66,000 compounds, about 960 (1.5%) showed an effect of 50% or more. Shown is part of a subset that was picked to be rich in strong results.

In the assay the test system is Trypanosoma brucei. The assay is described as follows: Trypanosoma brucei 72 hour study. The format is functional, organism-based. Also noted: scale not given: in the data most compounds retested in dose-response had high values.

Take `O=C(C1CCOCC1)N1CCc2ncc(CN3CCCC3)n2CC1.O=C(O)C(F)(F)F`: the “Percent Effect” value (30.3 µM, […]) is reported as -192.2%.
The same measure, in the same setting: next, `CNC(=O)C(CC(C)C)NC(=O)c1cccc(-c2n[nH]c(C)n2)c1` (configuration not stated): -198.3%.
For `COc1cccc(-c2nc(C)c(C(=O)N[C@@H](CC(C)C)C(=O)O)s2)c1`, the “Percent Effect” value (30 µM, 30.03 µM) is given as -38.77%.
On to `CNC(=O)C(CC(C)C)NC(=O)c1cccc(-c2nc(C)cs2)c1` (configuration not stated), for which the “Percent Effect” value (30.3 µM, […]) is 71.45%.
Turning to `NC(=O)NCC(=O)N1C[C@H]2CC[C@@H]1CN(Cc1cscn1)C2`, the “Percent Effect” value (30 µM, 30.03 µM) is recorded as -50.24%.
For `CN(C)[C@@H]1CCN(CC2CC2)[C@H]1Cc1cnn(C)c1.O=C(O)C(F)(F)F.O=C(O)C(F)(F)F`, for the setting “30.3 µM, […]”, the “Percent Effect” value is given as -399.8%.
With `COc1ccc2[nH]cc(-c3ccnc(N4CCC(C)CC4)n3)c2c1`, the “Percent Effect” value (30.3 µM, […]) was determined as 23.49%.
Still for that read-out and setting: next, `COc1ccc2[nH]cc(-c3ccnc(NC4CCCC4)n3)c2c1`: 82.65%.
The same measure, in the same setting: the same measure for `O=c1[nH]c(-c2ccncc2)ncc1-c1ccnc(NC2CCCCC2)n1`: -18.66%; for `COCCN1CCC2(CCC(=O)N2Cc2csc(C)n2)CC1.O=C(O)C(F)(F)F.O=C(O)C(F)(F)F`: -13.8%; for `CC(=O)N1[C@@H](C(=O)NCC2CC2)C[C@@H]2CN(Cc3nccs3)C[C@@H]21.O=C(O)C(F)(F)F`: -16.07%.
As for `COc1cc(C(=O)N(CCC#N)Cc2ccccn2)cc(OC)c1C`, for the setting “30 µM, 30.03 µM”, the “Percent Effect” value is 4.832%.
For `COc1cc(C(=O)N(CCC#N)Cc2ccccn2)ccc1C`, where the note is “30 µM, 30.03 µM”, the “Percent Effect” value worked out at 33.36%.
Regarding `Cc1ccc(C(=O)N(CCC#N)Cc2ccccn2)cc1C`, the “Percent Effect” value (30 µM, 30.03 µM) is 52.21%.
With `Cc1cnn(C2CCCN(C(=O)c3ccc(-n4cccn4)nc3)C2)c1` (configuration not stated), the “Percent Effect” value is -2.436% (30.3 µM, […]) and -29.12% (10 mM, 10 mM as filed; unlikely as a test dose).
`O=C(O)C(F)(F)F.O=C1CCCN1Cc1nnn2c1CN(c1cccnc1)CCC2`: the “Percent Effect” value (30.3 µM, […]) is -14.81%.
As to `Cc1ccc(CN2Cc3c(C(=O)N4CCCC4)nn(C)c3C2)s1.O=C(O)C(F)(F)F`, for the setting “30 µM, 30.03 µM”, the “Percent Effect” value is on record as -54.81%.
In the case of `CN(C)Cc1nnn2c1CN(Cc1cccnc1)CCC2.O=C(O)C(F)(F)F.O=C(O)C(F)(F)F.O=C(O)C(F)(F)F`, the “Percent Effect” value (30 µM, 30.03 µM) was -10.93%.
With `Cc1cc(C)n(-c2ccccc2NC(=O)NCCCN(C)S(C)(=O)=O)n1`, the “Percent Effect” value (30 µM, 30.03 µM) is recorded as -25.36%.
Take `Cc1nn(-c2ncnc3[nH]cnc23)c2c1C(CC(C)C)CC(=O)N2` (configuration not stated): the “Percent Effect” value (30 µM, 30.03 µM) is recorded as 53.52%.
For the compound `Cc1ccc(-n2nc(C)c3c2NC(=O)CC3c2cnc(N)s2)cc1` (configuration not stated), for the setting “30.3 µM, […]”, the “Percent Effect” value was found to be 2.745%.
Consider `Cc1nn(-c2ccccc2)c2c1C(c1ccc(C(=O)O)cc1)CC(=O)N2` (configuration not stated), for which, where the note is “30 µM, 30.03 µM”, the “Percent Effect” value came to 16.38%.
For the compound `CC(C)CC1SCC(=O)Nc2c1cnn2C(C)C` (configuration not stated), under “30 µM, 30.03 µM”, the “Percent Effect” value came to 38.7%.
Turning to `Cc1nn(-c2ncnc3[nH]cnc23)c2c1C(C(C)C)CC(=O)N2` (configuration not stated), the “Percent Effect” value (30 µM, 30.03 µM) is recorded as 16.15%.
Still for that read-out and setting: next, `Cc1nn(-c2ncnc3[nH]cnc23)c2c1C(C(C)(C)C)CC(=O)N2` (configuration not stated): 101.7%.
As for `CC[C@@H](CO)Nc1cc(-c2cn[nH]c2)ncn1`, the “Percent Effect” value (30.3 µM, […]) is listed as -17.33%.
On the same count and under the same terms, the same measure for `CC(C)C(=O)N1CCC(n2nc(-c3ccco3)ccc2=O)CC1`: -15.18%; for `O=C(O)C(F)(F)F.O=C(O)C(F)(F)F.O=C(c1ccncc1)N1CC2(CCNCC2)c2cc(Cl)ccc21`: -51.23%.
Turning to `Cc1nc[nH]c1CN1CCN(C(=O)CN2CCCC2)[C@H]2CS(=O)(=O)C[C@H]21`, the “Percent Effect” value (30 µM, 30.03 µM) was 8.106%.
Consider `Cc1occc1C(=O)N1CCO[C@H]2[C@@H](Oc3ccccn3)CC[C@@H]21.O=C(O)C(F)(F)F`, for which, under “30 µM, 30.03 µM”, the “Percent Effect” value was 26.48%.
Consider `CCNC(=O)NC[C@H]1COCc2nc3cc(OC)ccc3n21`, for which the “Percent Effect” value (30 µM, 30.03 µM) is given as 86.68%.
The same measure, in the same setting: next, `O=C(Nc1ccccn1)c1csc(NC2CCCC2)n1`: 1.318%.
For the compound `Oc1cccc(CNCc2ccc(-n3cncn3)nc2)c1`, the “Percent Effect” value (30.3 µM, […]) is -113.8%.
In the case of `CCn1cc2c(n1)CN(Cc1ccncc1)CC2COCC1CC1.O=C(O)C(F)(F)F.O=C(O)C(F)(F)F` (configuration not stated), the “Percent Effect” value (30 µM, 30.03 µM) is 16.48%.
For the compound `Cc1nc(CCN)cc(N2CCC(O)(c3ccccc3)C2)n1` (configuration not stated), the “Percent Effect” value (30 µM, 30.03 µM) is on record as -28.3%.
For the compound `O=C(COC[C@@]12CCC[C@@H]1CN(C1CCC1)C2)N1CCCC1.O=C(O)C(F)(F)F`, the “Percent Effect” value (30.3 µM, […]) is recorded as -61.71%.
Turning to `Fc1ccc(CN2CCC(F)(F)C3(CCN(c4cnccn4)C3)C2)cc1.O=C(O)C(F)(F)F.O=C(O)C(F)(F)F` (configuration not stated), the “Percent Effect” value (30.3 µM, […]) is 93.17%.
For the compound `Cn1ncc2c(N3CCN4CCCCC4C3)nc(C3CCCC3)nc21` (configuration not stated), the “Percent Effect” value (30 µM, 30.03 µM) is recorded as -37.34%.
Regarding `COc1ccc(CNC(=O)NCc2c(C)cc(C)[nH]c2=O)cc1`, under “30 µM, 30.03 µM”, the “Percent Effect” value was 50.39%.
With `Cc1c[nH]c(CN2CCC3(CCCN(Cc4ccc(F)c(F)c4)C3)C2)n1` (configuration not stated), the “Percent Effect” value (30 µM, 30.03 µM) is listed as 12.03%.
For the compound `COc1cccc(OC)c1CN1CC(=O)N(c2ccc(C)cc2)CC1C` (configuration not stated), for the setting “30 µM, 30.03 µM”, the “Percent Effect” value came to 102.6%.
Consider `O=C(C1CCOCC1)N1CCO[C@H]2[C@H](OCc3ccncc3)CC[C@@H]21.O=C(O)C(F)(F)F`, for which the “Percent Effect” value (30 µM, 30.03 µM) was -17.19%.
Consider `Cl.Clc1ccccc1OCCc1cc(C2CCNC2)n[nH]1` (configuration not stated), for which the “Percent Effect” value (30.3 µM, […]) is reported as -6.852%.
Same read-out and setting: the same measure for `COc1cc(CCC(=O)N2CCC(c3cc4ncc(C)nc4[nH]3)C2)on1` (configuration not stated): 31.83%; for `COc1ccnc(N2CCc3ccc(OC(F)F)cc3C2)n1`: 7.96%.
For the compound `Cn1ccnc1C(=O)N1CCC2(CCN2c2ncccn2)C1.O=C(O)C(F)(F)F` (configuration not stated), for the setting “30.3 µM, […]”, the “Percent Effect” value was -37.97%.
